The inhibition is the drop in the measured response relative to a control, in per cent.

“And” between values parts separate entries of the source, which are not always exact repeats. Equal values may be shown once. Out of some 100,000 compounds screened, about 440 (0.44%) were called active. The sample holds actives, similar compounds and a random draw of the others, so the mix is not that of the screen. Cut-off read from the data, not from the text of the source: active = inhibition above about 21% (passing the limit was not always enough); inactive = the rest. The source holds several records for some structures; these can differ, active in one and inactive in another.

The target in this test is 1,4-dihydroxy-2-naphthoyl-CoA synthase (Mycobacterium tuberculosis (strain ATCC 25618 / H37Rv)) (UniProt P9WNP5). The test is described as follows: M. tuberculosis MenB inhibitors, primary screen, biochemical, absorbance (AID 540299). To be noted: MenB enzyme assay, absorbance read-out; stronger effect = higher value; concentration not given here.
1,4-dihydroxy-2-naphthoyl-CoA synthase (Mycobacterium tuberculosis (strain ATCC 25618 / H37Rv)), sequence (P9WNP5 whole entry, looked up): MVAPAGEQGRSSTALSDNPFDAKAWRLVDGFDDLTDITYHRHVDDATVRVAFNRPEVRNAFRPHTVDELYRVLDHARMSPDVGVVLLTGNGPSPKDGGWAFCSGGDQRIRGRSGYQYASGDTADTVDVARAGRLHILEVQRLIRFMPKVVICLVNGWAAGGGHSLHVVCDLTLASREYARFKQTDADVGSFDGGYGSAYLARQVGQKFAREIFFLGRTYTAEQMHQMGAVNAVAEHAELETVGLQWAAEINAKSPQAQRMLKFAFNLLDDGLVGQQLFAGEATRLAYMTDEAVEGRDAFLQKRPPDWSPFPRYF
As for `Oc1ccc(-n2cccc2)cc1`, the inhibition is -10.9% (inactive). In the case of `CN1C(=O)CS/C1=C\C(=O)c1cccs1`, the inhibition is -16.1% (inactive). In the case of `CCN(CC)C(=O)COc1ccc(/C(C)=N/NC(=O)Cc2ccccc2)cc1` it was -14.7% (inactive).

Take `Cc1cccc(/N=c2\scc(-c3ccco3)n2-c2ccccc2)n1`: the inhibition was -26.2% (inactive). In the case of `O=C1C2N=NN(CC(=O)N(c3ccccc3)c3ccccc3)C2C(=O)N1c1ccc(Cl)cc1` (centres undefined) it was -6.55% (inactive). Regarding `CCCCC#Cc1cncc(C(=O)O)c1`, the inhibition was -22.8% (inactive).

Turning to `Cc1ccc(-c2csc3ncnc(NCCO)c23)cc1`, the inhibition was -19.8% (inactive). In the case of `CC(Oc1ccccc1)c1nn2c(-c3cccnc3)nnc2s1` (centres undefined) it was -64.7% (inactive). The same measure for `CCCC(=O)N1CCN(c2ccc(NC(=O)c3cccc(C)c3OC)cc2Cl)CC1`: -14.8% (inactive); for `CCCN(CCC)C(=O)c1cc(-c2ccccc2)n[nH]1`: 2.47% (inactive); for `CCOC(=O)CN1CCC(n2nnc3cc(C(F)(F)F)ccc32)CC1`: 40.1% (active).

With `Cc1ccc2[nH]c(=O)c(C(c3nnnn3C3CCCC3)N(C)C3CCCCC3)cc2c1` (centres undefined), the inhibition is 3.2% (inactive).

Turning to `CC1CCCCN1CC(=O)Nc1cc(C(C)(C)C)nn1-c1ccccc1` (centres undefined), the inhibition was 7.46% (inactive). The same measure for `CC(C)[C@H](NC(N)=O)C(=O)Nc1ccc(Cl)c(Cl)c1`: -13.2% (inactive). As for `O=C(O)/C(=C/C(=O)c1ccc(F)cc1)Nc1ccc2[nH]c(=O)[nH]c2c1`, the inhibition is -9.19% (inactive). In the case of `O=C(O)c1ccc2[nH]c(=O)c(=O)[nH]c2c1` it was 6.67% (inactive) and 1.98% (inactive); in that of `Cc1ccccc1Cn1nnc(-c2ccncc2)n1`, -48.5% (inactive); in that of `CC(Sc1nnc(COc2ccccc2)n1-c1ccccc1)C(=O)O` (centres undefined), 44.3% (active). In the case of `COc1cc(C(=O)Nc2ccc3nc(N4CCN(c5ncccn5)CC4)cc(C)c3c2)cc(OC)c1OC` it was 2.12% (inactive); in that of `CCN1C(=O)C(C(=O)NC(C)c2ccccc2)C2CC1(C)Oc1ccccc12` (centres undefined), 25.7% (inactive); in that of `C=CCN(CC=C)C(=O)CSc1nnnn1-c1ccc(C)cc1C`, -1.92% (inactive).

Turning to `CCN1C(=O)C2(Sc3ccccc3C2=O)C(=O)N(CC)C1=S`, the inhibition is -6.71% (inactive). Take `N#CC1=C(N)/C(=C\c2ccc(Cl)c(Cl)c2)SC1=N`: the inhibition was -31% (inactive). In the case of `O=S1(=O)CCC(NC2CCCCC2)C1` (centres undefined) it was 49.9% (active); in that of `O=C(c1cccs1)N1CCCn2c(SCc3ccccc3Cl)nnc21`, -21.4% (inactive).

On to `CCC(=O)Nc1cc(NC(=O)c2ccco2)ccc1C`, for which the inhibition is 3.59% (inactive). The same measure for `Cc1ccc(NC(=O)c2nc[nH]c2C(=O)N2CCCCC2)c(C(=O)c2ccccc2)c1`: 39.3% (active) and -17.8% (inactive). In the case of `CCN(CC)Cc1cc(C(=O)O)co1` it was 31.6% (active); in that of `COc1ccc(N2CCN(C(=S)C3CCCCC3)CC2)cc1`, 1.7% (inactive).

In the case of `N#CSc1ccc(N2CCCCC2)cc1`, the inhibition is -10.6% (inactive). Take `O=C(O)CSc1ccc2nnc(-c3ccc(F)cc3)n2n1`: the inhibition is -23.7% (inactive). Consider `CCCNC(=O)c1cc(C(C)C)on1`, for which the inhibition was -9.37% (inactive). As for `CCCC(CCC)C(=O)Nc1ccc(NC(=O)c2ccco2)cc1`, the inhibition was 34.4% (active). The same measure for `Cc1cc(NC(=O)COC(=O)C2CSC3(C)CCC(=O)N23)no1` (centres undefined): -17% (inactive); for `CCOC(=O)c1cnc2cc(C(F)(F)F)ccc2c1N1CCCCCC1`: -32.7% (inactive); for `C/[N+]([O-])=C\c1ccc(-c2ccccc2)cc1`: -18.5% (inactive). The same measure for `O=C(Cn1cnc2ccccc2c1=O)NCCSCc1ccco1`: -21.3% (inactive); for `COC(=O)c1ccccc1S(=O)(=O)N1CCC(C(=O)OCC(=O)Nc2ccccc2F)CC1`: -9.07% (inactive). The same measure for `O=C(CC(NCCc1ccc(Cl)cc1)C(=O)O)c1ccc(Br)cc1` (centres undefined): -5.44% (inactive). Turning to `C=CCSc1nnc(NC(=O)CSc2nc(C)cc(=O)[nH]2)s1`, the inhibition is -17% (inactive).

Consider `OC(COc1ccc(Cl)cc1)C(O)C(O)c1cnn(-c2ccccc2)n1` (centres undefined), for which the inhibition was -25.4% (inactive).

Regarding `COc1ccc(C(=O)NNc2nnc(C(C)(C)C)c(=O)n2N)cc1`, the inhibition is 1.4% (inactive). Turning to `O=C(O)CSc1nnc(COc2ccc(Cl)cc2)n1-c1ccc(Br)cc1`, the inhibition is -31.3% (inactive). The same measure for `COc1ccc(-c2nn(C)c3ccccc23)cc1`: 4.51% (inactive); for `CCN(c1ccccc1)S(=O)(=O)c1cccc(C(=O)O)c1`: -9.9% (inactive). On to `CC1CCCC(NC(=O)COC(=O)c2cccc(S(=O)(=O)N(C)C)c2)C1C` (centres undefined), for which the inhibition was -17.8% (inactive).

As to `O=C(CCn1c(=O)c2cccn2c2ccc(F)cc21)NC1CCCCC1`, the inhibition is -14.7% (inactive). The same measure for `C1CCC(NC2CCCC2)C1`: -21.1% (inactive); for `CCc1ccc(-c2nnn(Cc3nn[nH]n3)n2)cc1`: 42.6% (active). As to `O=S(=O)(c1cccs1)N(c1ccccc1)C(F)F`, the inhibition was 9.14% (inactive). In the case of `O/N=C(/c1ccccc1)c1ccccn1` it was 17.8% (inactive); in that of `COc1nc2nonc2nc1OC`, 26.7% (inactive); in that of `CC(C)c1cc(C(=O)O)on1`, 31.1% (active). The same measure for `Cc1cc(C)n(CC(O)CNCc2ccco2)n1` (centres undefined): -21.2% (inactive); for `Cn1c(=N)n(CC(=O)C23CC4CC(CC(C4)C2)C3)c2ccccc21`: -12% (inactive); for `C/C(=C\C(=O)c1ccccc1)Nc1cccc(O)c1`: -47% (inactive). In the case of `O=C(On1c(-c2ccccc2)nc2ccccc2c1=O)c1cccc(C(F)(F)F)c1` it was 11.4% (inactive). Take `CCOC(=O)c1ccc2c(c1)[nH]c(=O)c(=O)n2CC`: the inhibition is 5.07% (inactive). Take `CN1CCN(n2c(-c3ccc(Cl)cc3)csc2=Nc2ccccc2)CC1`: the inhibition is -4.88% (inactive).

The record behind these values is PubChem BioAssay AID540299 (ICCB-Longwood Screening Facility, Harvard Medical School, 2011).
